# Source: the supplement of paper PMC9254222
# Whole data set: some 1,100 compounds, median “Wnt reporter firefly/Renilla luciferase ratio relative to plate median” near 1.1, cut for the highest 2% near 1.6. The sample as a whole holds a higher share of the highest values than the screen did.
# Test system: HEK293T (UBE3A T485A transfected, BAR Wnt reporter)
# Assay: Wnt reporter firefly/Renilla luciferase ratio relative to plate median (fold (linear ratio)); higher = more Wnt/beta-catenin reporter activation
# Conditions: 24 h
# How it was run: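 Using Fugene 6, HEK293T cells in white 384-well plates (4500 cells/well; DMEM, 10% FBS, 37°C, 5% CO2) were transfected with a BAR firefly luciferase Wnt reporter, TK-Renilla and an expression plasmid. After four hours, robots dosed the chemicals at 0.01–100 uM, and a Dual-Glo luciferase readout followed 24 h later. Per-plate median-centred firefly/Renilla ratios gave Wnt activity, while per-plate median-centred raw Renilla signals gave cell health. Four biological replicates were averaged.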
Structure (SMILES),Wnt reporter firefly/Renilla luciferase ratio (concentration: 0.01 uM),Wnt reporter firefly/Renilla luciferase ratio (concentration: 0.1 uM),Wnt reporter firefly/Renilla luciferase ratio (concentration: 1 uM),Wnt reporter firefly/Renilla luciferase ratio (concentration: 10 uM),Wnt reporter firefly/Renilla luciferase ratio (concentration: 100 uM)
"Oc1cc(Cl)c(Cl)cc1Cl [2,4,5-Trichlorophenol]",,1.12,0.917,0.962,
CCCCN(CCCC)SN(C)C(=O)Oc1cccc2c1OC(C)(C)C2 [Carbosulfan],,1.07,1.13,1.07,1.28
COP(=O)(OC)SCn1c(=O)oc2cc(Cl)cnc21 [Azamethiphos],0.825,1.28,0.979,0.625,0.373
c1ccc(OP(Oc2ccccc2)Oc2ccccc2)cc1 [Triphenyl phosphite],,0.971,1.06,1,1.26
CCCC(=NOCC)C1=C(O)CC(CC(C)SCC)CC1=O (stereo unspecified) [Sethoxydim],1.27,1.07,1.15,1.2,0.758
"Oc1c(Cl)cc(Cl)cc1Cl [2,4,6-Trichlorophenol]",,0.821,1.09,1.37,0.524
C[C@]12C=CC3=C4CCC(=O)C=C4CC[C@H]3[C@@H]1CC[C@@H]2O [17beta-Trenbolone],,1.08,1.18,0.938,0.146
Nc1nc(N)nc(NC2CC2)n1 [Cyromazine],1.01,1.18,0.955,1.02,1.22
CC(C)Nc1nc(Cl)nc(NC(C)C)n1 [Propazine],1.55,1.1,1.01,1.03,1.11
CN(C)C(=O)Cl [Dimethylcarbamoyl chloride],,0.982,1.32,1.35,1.31
COC(=O)C(C)Oc1ccc(Oc2ccc(Cl)cc2Cl)cc1 (stereo unspecified) [Diclofop-methyl],1.1,1.28,1.98,1.27,1.29
C=CC(N)=O [Acrylamide],,0.86,0.905,0.839,1.1
CCCCCCCCCC(CC)c1ccc(S(=O)(=O)O)cc1.OCCN(CCO)CCO (stereo unspecified) [Dodecylbenzene sulfonate triethanolamine(1:1)],,1.13,1.29,1.13,1.01
Clc1ccccc1-c1nnc(-c2ccccc2Cl)nn1 [Clofentezine],1.31,1.25,0.999,1.19,1.59
NCCO.O=C(O)c1nc(Cl)ccc1Cl [Clopyralid-olamine],0.868,0.94,1.18,1.56,2.61
O=C(O)C(F)(F)C(F)(F)C(F)(F)C(F)(F)C(F)(F)C(F)(F)C(F)(F)F,1.29,1.71,1.19,1.41,1.46
Cc1ccc(N)cc1 [4-Methylaniline],,1.14,1.18,1.34,1.79
c1ccc(C2CO2)cc1 (stereo unspecified) [Styrene oxide],,1.23,0.89,1.19,1.71
"Nc1ccc(Cl)cc1N [4-Chloro-1,2-diaminobenzene]",,1.1,1.03,0.852,
CCCCC(C#N)(Cn1cncn1)c1ccc(Cl)cc1 (stereo unspecified) [Myclobutanil],0.908,1,0.933,1.09,0.269
COS(=O)(=O)[O-].Cn1c(-c2ccccc2)cc(-c2ccccc2)[n+]1C [Difenzoquat metilsulfate],0.771,0.813,1.1,0.847,0.425

Structure (SMILES),Wnt reporter firefly/Renilla luciferase ratio (concentration: 0.01 uM),Wnt reporter firefly/Renilla luciferase ratio (concentration: 0.1 uM),Wnt reporter firefly/Renilla luciferase ratio (concentration: 1 uM),Wnt reporter firefly/Renilla luciferase ratio (concentration: 10 uM),Wnt reporter firefly/Renilla luciferase ratio (concentration: 100 uM)
CCCCCCCCn1sccc1=O [Octhilinone],,1.02,1.15,1.07,
COc1ccc(C(c2ccc(OC)cc2)C(Cl)(Cl)Cl)cc1 [Methoxychlor],0.858,1.13,1.12,1.25,1.04
CNC(=O)CSP(=S)(OC)OC [Dimethoate],0.95,0.993,1.02,1.02,1.1
COP(=S)(OC)Oc1ccc([N+](=O)[O-])cc1 [Methyl parathion],1.23,1.05,1.21,1.02,0.89
CC(C)CCCCCCCOC(=O)c1ccccc1C(=O)OCCCCCCCC(C)C,,0.955,1.04,1.1,1.9
Nc1ccc([N+](=O)[O-])cc1 [4-Nitroaniline],,1.19,0.817,0.602,0.574
CO/N=C(/C1=NOCCO1)c1ccccc1Oc1ncnc(Oc2ccccc2Cl)c1F [Fluoxastrobin],1.16,1.27,0.946,0.315,1.23
"N=C(Nc1ccccc1)Nc1ccccc1 [1,3-Diphenylguanidine]",,1.06,1.28,0.977,1.02
CCON=C(CC)C1=C(O)CC(c2c(C)cc(C)cc2C)CC1=O (stereo unspecified) [Tralkoxydim],1.14,1.54,1.03,1.05,0.67
CCCCC(CC)COC(=O)c1ccccc1C(=O)O (stereo unspecified),1.04,0.861,1.04,0.979,0.821
CS(=O)(=O)c1ccc(C(=O)C2C(=O)CCCC2=O)c([N+](=O)[O-])c1 [Mesotrione],1.7,1.82,0.968,1.14,1.16
CCN(CC)C(=O)SCc1ccc(Cl)cc1 [Thiobencarb],0.948,1.27,1.52,1.02,1.54
CCNc1nc(NC(C)C)nc(SC)n1 [Ametryn],0.686,0.725,0.813,1.29,0.791
O=S(=O)([O-])C(F)(F)C(F)(F)C(F)(F)C(F)(F)F.[K+],,1.15,1.04,1.23,1.73
CCOP(=S)(OCC)SCn1c(=O)oc2cc(Cl)ccc21 [Phosalone],1.62,1.45,1.27,1.03,0.607
CCOP(=S)(OCC)Oc1cc(C)nc(C(C)C)n1 [Diazinon],0.789,0.815,1.01,1.25,1.14
CC1(C)C(C=C(Cl)Cl)C1C(=O)OCc1cccc(Oc2ccccc2)c1 (stereo unspecified) [Permethrin],0.82,0.873,1.11,1.19,0.865
C=CCOC(=O)c1ccccc1C(=O)OCC=C [Diallyl phthalate],,1.17,1.04,1.22,1.09
N#Cc1nn(-c2c(Cl)cc(C(F)(F)F)cc2Cl)c(N)c1S(=O)C(F)(F)F (stereo unspecified) [Fipronil],0.954,0.896,0.987,0.889,0.402
"CCN(CC)CCO [N,N-Diethylethanolamine]",,1.01,1.07,0.956,1.44
CC(COc1ccc(Oc2ccccc2)cc1)Oc1ccccn1 (stereo unspecified) [Pyriproxyfen],1.12,0.977,1.04,1.03,0.55

Structure (SMILES),Wnt reporter firefly/Renilla luciferase ratio (concentration: 0.01 uM),Wnt reporter firefly/Renilla luciferase ratio (concentration: 0.1 uM),Wnt reporter firefly/Renilla luciferase ratio (concentration: 1 uM),Wnt reporter firefly/Renilla luciferase ratio (concentration: 10 uM),Wnt reporter firefly/Renilla luciferase ratio (concentration: 100 uM)
"Clc1ccc(Cl)cc1 [1,4-Dichlorobenzene]",,1.45,0.934,1.1,1.39
Cl[C@H]1[C@H](Cl)[C@@H](Cl)[C@H](Cl)[C@@H](Cl)[C@@H]1Cl [beta-Hexachlorocyclohexane],,1.05,0.913,1.12,1.03
O=S(=O)([O-])C(F)(F)C(F)(F)C(F)(F)C(F)(F)C(F)(F)C(F)(F)C(F)(F)C(F)(F)F.[K+],,1.12,1.24,1.39,0.833
ClC1=C(Cl)[C@]2(Cl)[C@H]3[C@H]([C@@H]4C=C[C@H]3C4)[C@@]1(Cl)C2(Cl)Cl [Aldrin],,1.2,0.895,1.15,1.43
"Cc1ccc(N)c(N)c1 [3,4-Diaminotoluene]",,1.18,1.26,1.2,
CCOC(=O)C(Cl)Cc1cc(-n2nc(C)n(C(F)F)c2=O)c(F)cc1Cl (stereo unspecified) [Carfentrazone-ethyl],1.07,0.973,0.982,0.945,1.28
CCOC(=O)C(C)OC(=O)c1cc(Oc2ccc(C(F)(F)F)cc2Cl)ccc1[N+](=O)[O-] (stereo not drawn) [Lactofen],1.04,1.3,1.14,1.16,0.261
CNC(=O)ON=C(C)SC [Methomyl],0.847,1.08,1.03,0.996,1.19
O=C(O)C(F)(F)C(F)(F)C(F)(F)C(F)(F)C(F)(F)C(F)(F)F [Perfluoroheptanoic acid],,0.82,1.02,0.932,0.483
Clc1cccc(C(Cl)(Cl)Cl)n1 [Nitrapyrin],1.08,1.01,0.881,1.03,1.23
O=C(O)C(F)(F)C(F)(F)C(F)(F)C(F)(F)C(F)(F)C(F)(F)C(F)(F)C(F)(F)F,,1.29,0.95,1.12,0.369
N#Cc1c(Cl)c(Cl)c(Cl)c(C#N)c1Cl [Chlorothalonil],0.876,0.784,1.16,0.725,
c1ccc2c(c1)oc1ccccc12 [Dibenzofuran],,1.04,0.95,1.02,1.15
CCc1cccc(CC)c1N(COC)C(=O)CCl [Alachlor],0.923,0.977,0.938,0.799,0.366
"Clc1ccc(Cl)c(Cl)c1 [1,2,4-Trichlorobenzene]",,0.911,0.886,1.04,1.57
CC(C)=CC1C(C(=O)OCN2C(=O)C3=C(CCCC3)C2=O)C1(C)C (stereo unspecified) [Tetramethrin],0.717,0.76,0.941,0.819,0.824
CCCCOC(=O)c1ccccc1C(=O)OCCCC [Dibutyl phthalate],0.897,0.942,0.947,1.05,0.275
O=C(O)CNCP(=O)(O)O [Glyphosate],1.29,1.38,1.39,1.04,1.75
CS(=O)(=O)c1cc(C(F)(F)F)ccc1C(=O)c1cnoc1C1CC1 [Isoxaflutole],1.11,1.4,1.02,1.36,1.45
CCCC1COC(Cn2cncn2)(c2ccc(Cl)cc2Cl)O1 (stereo unspecified) [Propiconazole],0.957,1.03,1.17,0.78,
"Clc1cccc(Cl)c1 [1,3-Dichlorobenzene]",,1.15,1.18,1.45,1.77
